CYP2C9 inh: blockers of cytochrome P450 2C9 activity – biochemical, luminescence, ADME assay, primary screen | AID 777, 2007 | 96,000 compounds, 20% hits | P11712 | CYP2C9 Supersomes, luciferin-H conversion | inhibition, % at 5 µM;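 active = blocking of liver enzyme CYP2C9 beyond about 50% at 5 µM, limit read from the data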
Target sequence (P11712 whole entry, looked up): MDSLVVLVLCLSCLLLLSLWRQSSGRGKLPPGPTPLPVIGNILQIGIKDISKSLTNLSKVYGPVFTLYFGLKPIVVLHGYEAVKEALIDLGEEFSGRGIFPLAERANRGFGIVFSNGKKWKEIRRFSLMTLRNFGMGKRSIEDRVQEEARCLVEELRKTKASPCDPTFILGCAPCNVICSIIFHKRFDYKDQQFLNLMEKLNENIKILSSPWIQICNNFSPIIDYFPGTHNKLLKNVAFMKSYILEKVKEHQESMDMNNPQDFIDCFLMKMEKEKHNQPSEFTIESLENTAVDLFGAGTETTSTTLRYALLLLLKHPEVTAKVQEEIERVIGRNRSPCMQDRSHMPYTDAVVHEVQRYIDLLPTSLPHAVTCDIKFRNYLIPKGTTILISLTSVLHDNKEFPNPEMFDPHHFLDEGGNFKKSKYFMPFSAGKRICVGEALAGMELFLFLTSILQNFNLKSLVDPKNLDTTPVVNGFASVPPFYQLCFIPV
CYP2C19 inhib: blockers of cytochrome P450 2C19 activity – biochemical, luminescence, ADME assay, primary screen. P33261. CYP2C19 Supersomes, luciferin-H EGE luminescence, 30 min. inhibition, % at 5 µM. 96,000 compounds, 21% hits. AID 778, 2007;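 active = CYP2C19 inhibition above a set limit at 5 µM in the primary screen, cut at about 50% in these data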;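 note: plate controls were negative control wells for no effect and 2.5 mM tranylcypromine positive control for full effect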
CYP2C19 act: human CYP2C19 activators, primary screen, biochemical, luminescence; Cytochrome P450 2C19 (Homo sapiens), P33261; recombinant CYP2C19, luciferin-H EGE luminescence; hits give high values; 0 = fully inhibited enzyme, 1 = untreated enzyme; activation factor at 5 µM; 96,000 tested, under 10 active;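 active = activation factor of at least 2 at 5 µM in the primary screen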;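 note: 0 = wells with 2.5 mM tranylcypromine and 1 = vehicle-only wells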
CYP2C9 act: human CYP2C9 activators, primary screen, biochemical, luminescence | Cytochrome P450 2C9 (Homo sapiens), P11712 | recombinant CYP2C9, luciferin-H conversion; hits give high values; factor 1 = untreated enzyme, 0 = blocked | activation factor at 5 µM | 96,000 compounds, 1.4% hits | AID 1024, 2008;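 active = activation factor of 2 or more for CYP2C9 at a 5 µM dose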;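 note: 0 = sulfaphenazole-blocked wells and 1 = vehicle-only wells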
E-sel TNF inh: E-selectin induction blockers in HUVEC – imaging, immunofluorescence, high content, primary screen. 120,000 compounds, 0.71% hits. inhibition, % at 2 µM. HUVEC TNFa-induced E-selectin immunofluorescence. AID 1246, 2008;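 active = inhibition above the batch mean plus 3 SD, and confirmed as a hit on visual image review, cut at about 43% in these data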;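 note: 0% = TNF-stimulated DMSO wells and 100% = unstimulated control wells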
cytoskel mod: modifiers of F-actin cytoskeleton organization, primary screen, imaging, HUVEC, phalloidin staining, high-content imaging. HUVEC TNFa F-actin phalloidin imaging. inhibition, % at 2 µM. 91,000 compounds, 0.18% hits. AID 836, 2007;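 active = inhibition above the batch mean plus 3 SD and confirmed as a hit by visual image inspection, cut at about 30% in these data, passing the limit was not always enough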
* hit, by the source's call; . = no result given. Rows were chosen to be rich in hits. Some 22% of all compounds tested hit in one or more screens of this group.

SMILES	CYP2C9 inh	CYP2C19 inhib	CYP2C19 act	CYP2C9 act	E-sel TNF inh	cytoskel mod
c1ccc(Oc2cccc(OCCn3cncn3)c2)cc1	68*	95*	0.1	0.3	-72	-14
COC(=O)C1=C(N)OC2=C(C(=O)CC(C)(C)C2)C1c1ccccc1OC (stereo not drawn)	.	.	.	.	-1	.
Cc1cc(C)n(CC(O)Cn2c3ccc(Cl)cc3c3cc(Cl)ccc32)c(=O)n1 (stereo not drawn)	95*	58*	0.4	0.1	33	2
CCOC(=O)c1cccc(NC(=O)CN(C)S(=O)(=O)c2cnc[nH]2)c1	94*	54*	0.5	0.1	.	-22
Cc1cc(NS(=O)(=O)c2ccc(NC(=O)Nc3ccccc3)cc2)no1	7	1	1	0.9	1	7
c1cc(-c2noc(-c3ccc4c(c3)OCO4)n2)ccn1	.	.	.	.	-16	-11
COc1ccc2c3c(cccc13)OCC2=O	40	51*	0.5	0.6	-18	7
C=CCNC(=S)NNC(=O)c1ccc(OCC(C)C)cc1	8	-2	1	0.9	22	8
Cc1cccc(NC(=O)C(c2cccc([N+](=O)[O-])c2)N2CCCCC2)c1 (stereo not drawn)	29	52*	0.5	0.7	-8	14
Cc1ccccc1Cn1c(Cc2ccccc2)nc2ccccc21	25	37	0.6	0.8	-77	-13
Cn1c(C(=O)Nc2ccc3c(c2)OCO3)cc2c(=O)n(C)c3ccccc3c21	37	4	1	0.6	16	.
O=C(CSc1nnc([C@@H]2CCCN2)o1)c1ccc(Cl)cc1	30	98*	0	0.7	6	-20
COc1ccc(/C(C)=N\NS(C)(=O)=O)c(OC)c1	.	.	.	.	0	.
COCCCNC(=O)CSc1nc2cc3c(cc2c(=O)n1CCCC(=O)NCc1ccc(OC)cc1)OCO3	.	.	.	.	1	.
N#Cc1cn(Cc2ccccc2)c2ccccc12	84*	91*	0.1	0.2	-9	-22
CN1N=C(C(=O)N2CCc3c([nH]c4ccccc34)C2c2c(F)cccc2Cl)CCC1=O (stereo not drawn)	.	.	.	.	10	.
CCn1c2ccccc2c2cc(NC(=O)c3ccc(Br)o3)ccc21	1	77*	0.2	1	.	-9
COC(=O)Nc1nc2c(C)cccc2s1	13	32	0.7	0.9	-10	-11
CCOc1ccccc1NC(=O)CN1C(=O)COc2ccc(Cl)cc21	2	50*	0.5	1	28	7
O=C(Nc1ccc2c(c1)OCCO2)NC1CCCCC1	-9	21	0.8	1.1	-11	2
COCCOC(=O)c1c(C)oc2ccc(NS(=O)(=O)c3ccc(C(=O)O)cc3)cc12	13	0	1	0.9	.	.
CCOc1ccccc1NC(=O)CSc1nnc(-c2cnccn2)n1C	-8	-3	1	1.1	.	51
Cc1cc(C)c(C#N)c(SCC(=O)N2CCCCC2)n1	-36	54*	0.5	1.4	25	-1
CN(C)CC(=O)Nc1cc(C(F)(F)F)ccc1Cl	-124	8	0.9	2.2*	10	-4
CCN(c1ccccc1)S(=O)(=O)c1cc(OC)ccc1OC	69*	90*	0.1	0.3	-6	-2
SMILES	CYP2C9 inh	CYP2C19 inhib	CYP2C19 act	CYP2C9 act	E-sel TNF inh	cytoskel mod
O=C1CC(O)(C(F)F)Oc2ccc3ccccc3c21 (stereo not drawn)	60*	85*	0.2	0.4	-39	4
COc1ccc(O)c(-c2[nH]ncc2C(=O)c2ccccc2)c1	64*	81*	0.2	0.4	.	-6
COc1ccc(OC)c(C2=Nn3c(nnc3-c3cc(OC)c(OC)c(OC)c3)SC2)c1	88*	60*	0.4	0.1	-41	-29
COC(=O)c1cc(-c2cccc(OC)c2)n[nH]1	4	70*	0.3	1	.	-42
CCOC(=O)N1CCC(Nc2c(Nc3cccc(CC)c3)c(=O)c2=O)CC1	36	17	0.8	0.6	-10	-30
COc1cccc(OC)c1C(=O)Nc1cc(Cl)ccc1N1CCOCC1	62*	41	0.6	0.4	-2	-4
Cc1ccc(C(=O)NCC(=O)N2CCN(c3ncccn3)CC2)s1	72*	42	0.6	0.3	0	16
COC(=O)CC(NC(=O)c1ccco1)c1cccc2ccccc12 (stereo not drawn)	21	64*	0.4	0.8	.	-2
O=C(CCCNS(=O)(=O)c1cccs1)N1CCN(c2cccc(Cl)c2)CC1	24	27	0.7	0.8	-9	.
O=C(NCCc1c[nH]c2ccccc12)c1ccc([N+](=O)[O-])cc1	.	.	.	.	-8	.
CC/C(=N/NC(=O)CNc1ccc(Cl)cc1C)c1ccccc1	.	.	.	.	6	.
COc1ccc2[nH]c(C)c(CCNC(=S)Nc3ccccc3OC)c2c1	.	.	.	.	-27	.
COc1c(C)cc(Br)cc1C(=O)Nc1cccc(NC(=O)c2ccco2)c1	83*	97*	0	0.2	-5	-3
Cc1cc(C(c2nnnn2Cc2ccccc2)N2CCOCC2)c(C)n1-c1ccc2c(c1)OCO2 (stereo not drawn)	90*	96*	0	0.1	.	-18
CCCSc1nc(N2CCCC2)c2c(c1C#N)CC(C)(C)OC2	94*	57*	0.4	0.1	5	13
CC(C)C(C)(C#N)NC(=O)CSc1nnc(-c2ccccc2)o1 (stereo not drawn)	9	68*	0.3	0.9	10	17
Cn1cccc1CNC(=O)Nc1ccccc1	37	75*	0.2	0.6	8	-3
Cc1ccc(N(CC(=O)NCc2cccnc2)S(C)(=O)=O)cc1C	26	84*	0.2	0.7	-18	-6
Cc1cc(C)n2ncc(C(=O)NCCc3ccccc3)c2n1	1	15	0.9	1	5	0
COc1ccc(OC)c(C(=O)c2coc3ccc(O)cc23)c1	73*	70*	0.3	0.3	-12	61*
Cn1c(C(=O)N2CCN(c3cccc(C(F)(F)F)c3)CC2)cc2sccc21	-62	46	0.5	1.6	-28	.
CCOC(=O)c1c(-c2ccc(C)cc2)csc1NC(=O)CCSc1nnc2ccccn12	.	.	.	.	7	.
CCN1C(=O)c2cccc3c(S(=O)(=O)NCCc4c[nH]c5ccccc45)ccc1c23	84*	63*	0.4	0.2	-1	8
